110 molecules from ChEMBL document CHEMBL4513216, “Probing the Open Global Health Chemical Diversity Library for Multistage-Active Starting Points for Next-Generation Antimalarials” (ACS Infect Dis, 2020) can be followed below.

About 2,700 (4%) of roughly 68,000 compounds showed an effect of 50% or more. The entries come from a sample that favours strong results as a whole.

This test relates to Plasmodium berghei. Kind of test: Screen against P. berghei liver stage (PbLuc), transformed with Luciferase, at 2uM. The format is functional, HepG2. The settings on record: tested at 2 uM.
With `Cc1ccc2nc(CN(C)Cc3ccc(C)o3)cc(=O)n2c1`, the INHIBITION was determined as 5.02%.
As for `Cc1nc(C(=O)N2CCN(C(C)c3ccccc3F)CC2)cs1` (stereo not given), the figure is 19.06%; as for `CN1CCc2ncc(CNc3cc(N(C)C)ncn3)n2CC1`, -14.45%.
Turning to `Cc1nnc(CN2C[C@H](NC(=O)C3CCOCC3)[C@@H](C(C)C)C2)s1`, the INHIBITION was -29.43%.
As for `c1cc(CN2CCC(Cc3noc(C4CC4)n3)CC2)c2c(c1)OCO2`, the figure is 71.06%; as for `CC(c1cccc(O)c1)N(C)S(=O)(=O)c1cccnc1` (stereo not given), -18.09%.
As for `COCCOCC(=O)Nc1ccc(C)cc1F`, the figure is 11.28%; as for `Cc1cc(CN2CCN(c3ccc4nncn4n3)C(C)C2)no1` (stereo not given), -54.33%; as for `CC(C)Oc1cccc(CNC(=O)N2CCC(N3CC=CC3)C2)c1` (stereo not given), -21.25%.
As for `CN(Cc1c(F)cccc1Cl)C(=O)c1cnn(CCN2CCCCC2)c1`, the figure is 60.04%; as for `NS(=O)(=O)CCN1CCOC(c2ccsc2)C1` (stereo not given), -10.36%.
As to `Cc1ncsc1CN(Cc1ccccc1)Cc1ccncc1`, the INHIBITION is on record as 61.06%.
As for `Cn1nc(C(C)(C)C)cc1NC(=O)Cn1ccnc1`, the figure is -24.02%; as for `O=C(c1cccc(OC2CCCC2)c1)N1CCCC(n2cncn2)C1` (stereo not given), 27.55%.
For the molecule `CN1CCN(S(C)(=O)=O)Cc2cccnc21`, the INHIBITION was found to be 58.97%.
As for `NC1CCc2nc(-c3cccnc3)nc(Nc3ccc(F)cc3)c2C1` (stereo not given), the INHIBITION is given as -13.75%.
The value for `c1cc(CN2CC[C@H]3O[C@@H](COCC4CCOCC4)CC[C@H]32)ccn1` was -5.17%.
The value for `Cc1cc(C(=O)NC2(c3ccc(Br)cc3)CC2)n(C)n1` was -25.71%; that for `O=C(NC1CCC(O)CC1)c1cnc2c(cnn2C2CCCC2)c1` (stereo not given) was 38.49%; that for `O=C(NCc1nnc2ccccn12)N1CCc2sccc2C1` was 30.31%.
As for `CCCC(C)NC(=O)c1ccc(-c2ccco2)[nH]c1=O` (stereo not given), the figure is -1.87%.
For the molecule `CCC[C@H]1CN(S(=O)(=O)c2ccccc2)C[C@@H]1N`, the INHIBITION stood at 24.12%.
`CCC(C)(C)NC(=O)COC(=O)c1cc(C)ccc1NC(=O)N(C)C`: the INHIBITION turned out to be 60.64%.
The value for `CC(Sc1nnnn1C1CCOCC1)C(F)(F)F` (stereo not given) was 5.55%; that for `CN1C[C@H]2CC[C@@H](CC1=O)N2C(=O)c1ccc(-c2ccccc2)[nH]c1=O` was -40.36%.
The value for `Cc1nn(C)c(C)c1NC(=O)CN1CCc2c(nc(C(C)C)n2C)C1` was -31.89%; that for `CC(C)(CN)NS(=O)(=O)c1cccc(F)c1F` was -6.69%.
As to `COC1CCN(C(=O)CC2CCCC2)CC(=O)N(C)c2ccccc21` (stereo not given), the INHIBITION is 8.41%.
As for `COc1ccccc1C(=O)N1CC(=O)N(Cc2ccco2)CC(O)C1` (stereo not given), the figure is -8.2%; as for `CCc1cnc(NCC(c2ccncc2)N2CCOCC2)nc1` (stereo not given), 0.12%.
As for `CS(=O)(=O)CCN(CC1CCCO1)C1CCCC1` (stereo not given), the figure is 56.53%; as for `CCCN(CCO)C(=O)C1CCC(=O)N(CCc2ccc(Cl)cc2)C1` (stereo not given), -16.93%.
As for `COC(=O)c1cccc(C(=O)N2CCN(C(=O)N(C)C)CC2(C)C)c1`, the figure is 7.42%; as for `O=C(NCCn1nc2ccccn2c1=O)c1cc(C2CC2)[nH]n1`, 25.03%; as for `O=C1C[C@@H]2CCN(Cc3ccccc3)C[C@@H]2CCN1c1ccccc1`, 44.84%.
For the molecule `COc1ccc(CN2CC[C@H]3[C@H]2CC(=O)N3Cc2cccc(C)n2)cc1`, the INHIBITION came out at 3.55%.
As for `COCc1cnc2n1CCN(C1CCCC1)C2C` (stereo not given), the figure is 0.42%; as for `Cc1csc(N(C)C(=O)C2CC(=O)N(c3ccccc3Cl)C2)n1` (stereo not given), -29.95%; as for `CCOc1cccc(C(C)NC(=O)N2CCC3(CC2)OCCO3)c1` (stereo not given), 58.01%.
The value for `O=C(NCc1cncc2c1CCN(CC1CCOC1)C2)c1ccco1` (stereo not given) was 7.33%.
Consider `Cc1nc(N2CCCC2C(=O)NC(C)(C)CO)nc2ccccc12` (stereo not given), for which the INHIBITION is reported as 26.49%.
Regarding `Cn1cc(CN2CCCC(CCc3c(F)cccc3F)C2)cn1` (stereo not given), the INHIBITION came to 43.27%.
With `CN(C)C1CC2(CCN(C(=O)c3csnn3)CC2)c2ccccc21` (stereo not given), the INHIBITION came out at 24.51%.
For the molecule `CCN(C(=O)CN1CCC(c2n[nH]c(C3CC3)n2)CC1)C1CC1`, the INHIBITION worked out at 38.67%.
The value for `Cc1ccc(-n2ccnc2)c(C(=O)NCCOCC(F)(F)F)c1` was 16.98%; that for `CC(=O)NCC1CCC2(CCN(c3ncc(C(C)=O)c(C)n3)CC2)O1` (stereo not given) was 11.37%.
The value for `CC(C)C(=O)NCCNC(=O)C(C)OCC(F)(F)F` (stereo not given) was 57.76%; that for `COCC1CN(c2ccc(Cl)cc2C#N)CCO1` (stereo not given) was 29.3%.
The value for `CC1CN(CC(=O)NCc2ccc(F)cc2)CCN1c1nccs1` (stereo not given) was -4.29%; that for `CC(C)NCC1(COc2ccccc2)C[C@@H](O)[C@@H](O)C1` (stereo not given in full) was 71.58%; that for `CC(Sc1nnnn1C1CCOCC1)C(=O)NC1CCCCC1` (stereo not given) was -33.07%.
Take `CC(CC(=O)NS(=O)(=O)c1ccc2c(c1)OCCO2)c1ccc(F)cc1` (stereo not given): the INHIBITION came to 61.3%.
The value for `COc1ccc(CNC(=O)N2CCCC(Nc3ccccc3)C2)cn1` (stereo not given) was 17.48%.
As for `COCc1cnc2n1CCN(C(=O)c1cc3ccccc3o1)C2C` (stereo not given), the figure is -29.49%; as for `CC(C)NC(=O)CCNC(=O)CCc1cc(Cl)cs1`, -31.42%; as for `CCOc1cccc(C(C)NC(=O)N2CCC(C(N)=O)CC2)c1` (stereo not given), -31.3%.
The value for `O=C(CCN1CCOCC1)N1CCC(Cc2ccc(CO)cc2)C1` (stereo not given) was -11.66%; that for `COc1cc(C(=O)N2CCC(c3n[nH]c(C4CC4)n3)CC2)ccc1C` was 10.5%; that for `CC(CN1CCCC1=O)NC(=O)c1ccc(C(F)(F)F)[nH]c1=O` (stereo not given) was -85.12%.
`CC(C)C(=O)N1CCCC12CCCN(C(=O)c1ccno1)C2` (stereo not given): the INHIBITION is reported as 8.34%.
As for `CS(=O)(=O)c1cn[nH]c1C1CCCN1C(=O)c1cccnc1` (stereo not given), the figure is 10.3%; as for `CCS(=O)(=O)CCN1CCCC1c1noc(C)n1` (stereo not given), 49.02%.
As for `O=C1CCCC2=C1C(c1ccccc1Cl)C1C(=O)NN=C1N2` (stereo not given), the figure is 31.66%; as for `Cn1cc(CN2CCCC(CCc3ccc(F)c(F)c3)C2)cn1` (stereo not given), 64.2%; as for `CNc1nc(C(=O)N2CCn3nc(C(=O)OC)cc3C2)cs1`, -0.15%.
The value for `CC(=O)N(Cc1noc(C)n1)C1CCN(Cc2ccncc2Cl)C1` (stereo not given) was 53.72%.
On to `CN1CC(C(=O)NCc2ccnc(-n3cccn3)c2)CC1=O` (stereo not given), for which the INHIBITION was 67.99%.
The value for `Cc1ccc(NC(=O)C2CSCN2C(=O)c2ccncc2)c(C)c1` (stereo not given) was 11.95%.
The value for `CCn1ncc(S(=O)(=O)NC(C)c2cc(OC)ccc2OC)c1C` (stereo not given) was 0.08%.
Take `CC(C)OCCCN1CCCC(c2nc3ccccc3n2C(C)C)C1` (stereo not given): the INHIBITION was -25.8%.
The value for `O=C1CCCN1Cc1nnn2c1CN(c1ncccn1)CCC2` was 1.48%.
The value for `O=C(NCC1CC1)C1CCC2(CCN(C(=O)c3ccoc3)CC2)O1` (stereo not given) was 36.99%; that for `CCN1C[C@@H]2CN(C(=O)c3cccn3C)C[C@@H]2C1=O` was 17.05%; that for `Cc1cccc(CN(Cc2ccc(C)o2)C2CC(C)(C)NC(C)(C)C2)n1` was 29.73%.
As for `CCCOC(=O)C(C)Sc1nnnn1C1CCOCC1` (stereo not given), the figure is 71.4%; as for `COc1ccccc1[C@@H]1CN(Cc2cnn(C)c2C)C[C@H]1C(=O)O`, 0.12%; as for `O=C(CCc1cc(F)ccc1F)NS(=O)(=O)c1ccc2c(c1)OCCO2`, 66.28%.
`Cc1cccc(N2CCN(C(=O)NC(C)c3nncn3C)CC2)c1` (stereo not given): the INHIBITION turned out to be 48.64%.
The value for `CC(NC(=O)NCc1cccs1)c1ccc2c(c1)CCC(=O)N2` (stereo not given) was 16.84%; that for `COCc1cnc2n1CCN(C(=O)c1cnc3ccccc3c1)C2C` (stereo not given) was -17.69%; that for `Cc1cc(C(=O)N2CCc3ncnc(N4CCSCC4)c3CC2)[nH]n1` was 64.2%.
On to `Cn1ncc2c(NC3CCC3)nc(-c3ccncc3)nc21`, for which the INHIBITION was found to be -24.62%.
Turning to `COCCSCC(=O)NCc1ccnc(N(C)C)c1`, the INHIBITION amounted to 50.61%.
The value for `CS(=O)(=O)N1C[C@@H]2CC[C@H]1CN(Cc1ccncc1)C2` was -56.9%; that for `Cn1cnc(S(=O)(=O)Nc2cc(C(N)=O)ccc2Cl)c1` was -53.5%; that for `Cc1ccc2cc(CN(C)Cc3nccs3)c(=O)[nH]c2c1` was -0.38%.
On to `NC(=O)C(NC1CCN(CC2CCCCC2)CC1)c1ccc(F)cc1` (stereo not given), for which the INHIBITION is given as 65.76%.
As for `CCOC(=O)Cn1nnnc1-c1ccccc1`, the figure is 23.9%; as for `COCCNC(=O)c1nnc2ccc(N3CCOCC3)cc2n1`, 26.54%; as for `CN(Cc1cccc(C#N)c1)C(=O)C1CC(c2cccc(F)c2)=NO1` (stereo not given), 17.47%.
As for `Cc1ccc(Nc2nccc(C3CN(CC(N)=O)C3)n2)nc1`, the figure is 9.79%; as for `Cc1cc(CN(C)CCN(C)c2ccccc2)no1`, 7.62%; as for `COCCOc1cc(C)ccc1NC(=O)N(C)Cc1cnn(C)c1`, 64.16%.
The value for `Cc1nc(-c2ccccc2C)n(CC(=O)NC(C)C2CC2)n1` (stereo not given) was 12.66%; that for `O=C(NCC1CC1)C1CCC2(CCN(C(=O)c3cccnc3)CC2)O1` (stereo not given) was 22.71%.
Take `COCc1c(C(=O)N2CCCC(C(=O)c3ccccc3)C2)noc1C` (stereo not given): the INHIBITION is reported as 10.1%.
The value for `Cc1ccc(S(=O)(=O)NCCOc2ccc3nnc(C)n3n2)s1` was 17.47%.
The value for `CCn1c(NCc2ccccc2)nc2c(C)nn(C)c2c1=O` was -1.65%; that for `O=C(N1CCCC1)N1CCOCC2(C1)CN(c1ccccc1)C(=O)CO2` (stereo not given) was 56.38%; that for `CCc1noc(CS(=O)(=O)c2cccc(OC)c2)n1` was 38.33%.
As for `CCn1nc(C)c2nc(C(C)C)nc(NCc3ccccn3)c21`, the figure is -11.34%; as for `CC(C)CN1CCN(C(=O)CCn2cccn2)CC1`, 0.74%.
In the case of `O=C(O)c1cnc2c(cnn2C2CCCC2)c1`, the INHIBITION was found to be -9.71%.
As to `NC1CCN(C2CCN(c3ccc(-c4ccco4)cc3)CC2)CC1`, the INHIBITION is 55.36%.
As for `N#Cc1ccc(N2CCC3(CC2)CC(N2CCOCC2)CO3)cc1` (stereo not given), the figure is -0.69%; as for `O=C1CN(Cc2ccc3ccccc3n2)CCN1C1CCCC1`, -34.37%; as for `CC(=O)N1CCCC1c1nccnc1Nc1ncccn1` (stereo not given), 13.33%.
As for `Cc1cn[nH]c1C1CCCCN1C(=O)CCc1c(C)n[nH]c1C` (stereo not given), the figure is 5.34%; as for `O=C(CN1C(=O)CCC1=O)N1CCC(S(=O)(=O)Cc2ccco2)CC1`, 53.81%.
As to `COCCC(=O)NCC1COc2cc(OC)ccc2C1` (stereo not given), the INHIBITION is -26.75%.
